Ecoli rRNA inh: inhibits bacterial ribosomal RNA function over humanized ribosomes. hit rate 1.6% among 350,000. E. coli WT GFP vs humanized-ribosome RFP mutants, fluorescence, 24 h; active compounds read low; DMSO median 0, no signal -100. AID 720706. GFP signal change (wild-type ribosome), % (test concentration not listed);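 active = significant combined selectivity score with lowered wild-type GFP, culture density cut under 30%, mutant RFP and density less affected; inactive = any of these conditions unmet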
ERAP1 HTS inh: blocks human ERAP1 aminopeptidase activity | inhibition, % at 10.7 µM | hit rate 0.15% among 340,000 | AID 652197 | recombinant ERAP1, Leu-AMC fluorescence, 60 min;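 active = mean replicate inhibition of at least 30%, or all replicates individually reaching that 30% level; inactive = mean below 30% and not every replicate reaching it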;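 note: 0% = neutral control wells and 100% = L-leucinethiol positive control wells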
CFTR F508del cor: CFTR F508del correction in bronchial cells | CFBE cells, YFP halide quenching; stimulated with forskolin plus potentiator P3; % fluorescence drop versus neutral controls | AID 720511 | hit rate 0.36% among 350,000 | activity (quench increase), % at 7.58 µM;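 active = mean added fluorescence quench of at least 8% versus neutral control, with both replicates also reaching 8%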;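 note: cells transiently co-express mutant CFTR-F508del with the halide-sensitive YFP; corrector assay measuring rescue of mutant channel to the surface after 24 h compound exposure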
PvdQ acylase: P. aeruginosa PvdQ acylase inhibition; purified PvdQ acylase, fluorescence plate reader; inhibition, % at 10 µM; hit rate 0.063% among 340,000; AID 488965; in the data active = inhibition above about 30%, passing the limit was not always enough;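 note: 0% = vehicle neutral wells and 100% = reference inhibitor wells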
ARNT-TACC3 inh: disrupts binding between human ARNT and TACC3. hit rate 0.66% among 390,000. inhibition, % at 9.99 µM. AlphaScreen His-ARNT PAS-B/GST-TACC3 binding, luminescence; TACC3 fragment carries E629A point mutation. Q9Y6A5;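 active = mean inhibition of replicates at least 50% and at least half of replicates each reaching 50%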;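 note: 0% = complete ARNT plus TACC3 wells and 100% = ARNT alone without TACC3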
Starred values were filed as active, the others as inactive; . = no result shown. An excerpt weighted towards active compounds, which were near 2.1% of everything screened.

SMILES | Ecoli rRNA inh | ERAP1 HTS inh | CFTR F508del cor | PvdQ acylase | ARNT-TACC3 inh
CCc1cc(=O)oc2c(CN3CCN(C)CC3)c(O)ccc12 | 8 | 36* | 2 | -6 | -10
C[C@H]1CCCCO[C@H](CN(C)C(=O)Nc2cccc3ccccc23)[C@@H](C)CN([C@@H](C)CO)C(=O)c2cc(NC(=O)NC3CCCCC3)ccc2O1 | 10 | 0 | -3 | . | 1
CCC1(CC)NC(=O)N(CC(=O)OCC(=O)NC(=O)c2ccc(Cl)cc2)C1=O | 9 | 4 | 1 | -8 | -4
C=CCc1cccc(/C=N/NC(=O)C(=O)Nc2ccc(C)cc2)c1O | 31 | -1 | -2 | 3 | .
NC(=O)c1ccccc1NC(=O)/C=C/c1ccc(Cl)cc1 | . | . | . | -7 | 4
O=C(Nc1ccc2c3c(cccc13)CC2)c1ccco1 | . | . | . | 15 | -9
O=C(Nc1cccc(S(=O)(=O)N2CCCCC2)c1)c1ccc(Cl)nc1 | -24* | 0 | 1 | -13 | 22
C/C(=N\OC(=O)c1c(-c2ccccc2Cl)noc1C)c1ccncc1 | -23* | 4 | 1 | -6 | -1
C[C@H](CO)N1C[C@H](C)[C@@H](CN(C)C(=O)CC2CC2)Oc2ncc(-c3ccc(C#N)cc3)cc2C1=O | 2 | -1 | 0 | . | -6
N#CC(C#N)=c1ccc2c(c1)N1C3=C(CCCC3)CC3CCCCC31N=2 (stereo not given) | . | . | . | 5 | 38
O=C(O)C1=C[C@@H](O)[C@@H](O)[C@H](O)C1 | . | -2 | 9.7* | -6 | 6
CC(Oc1ccc2c(c1)c1ccnc3c4ccccc4c(=O)n2c13)C(=O)NCCN1CCOCC1 (stereo not given) | . | . | 7 | 20 | 48*
COc1cc(SC)ccc1C(=O)Nc1nccs1 | -25* | -1 | 3 | 8 | 3
CC(=O)Nc1ccc(C(=O)Nc2nc(-c3ccccn3)cs2)cc1 | -2 | -1 | 2 | 6 | .
Cc1cc(=O)[nH]c(N/N=C/C2=C(N3CCOCC3)C(=C\c3ccc(Cl)cc3)/CC2)n1 | 12 | 0 | . | -23 | 24*
c1coc(-c2nc3ccccc3s2)c1 | 11 | 0 | 11* | -3 | -3
O=C(Nc1ccc(F)cc1)N[C@H]1CC[C@@H](CCn2cc(-c3ccccc3F)nn2)O[C@H]1CO | -12 | -1 | -3 | . | 5
COc1ccc(C)cc1NC(=O)CNc1ccccc1CN(C)C1CCCCC1 | -20 | 3 | 0 | -10 | -1
Cc1cc(C)c(O)c(-c2cc(C(=O)NCCc3ccc(S(N)(=O)=O)cc3)[nH]n2)c1 | -33* | -1 | 3 | 3 | 9
Cc1ccc(S(=O)(=O)N2C[C@H]3[C@H]4C(=O)N(c5ccccc5)C(=O)[C@H]4C[C@H](OC(=O)Nc4c(C)noc4C)[C@@]3(O)C2)cc1 | -2.8* | -9 | 1 | . | .
CCCC(=O)Nc1ccc2c(c1)OC[C@@H](C)N(C(=O)CC)C[C@H](C)[C@@H](OC)CN(C)C2=O | -1 | -3 | -1 | . | -6
COc1ccccc1NC(=O)CSc1ccc2nnc(-c3cccnc3)n2n1 | 3 | -2 | -1 | -10 | 71*
O=C(N/N=C/c1ccc(O)c(O)c1O)/C(=C/c1ccc([N+](=O)[O-])cc1)NC(=O)c1ccccc1 | . | . | . | -8 | 64*
O=C(Cc1cccc2ccccc12)NN1C(=O)CSC1=S | 2 | -2 | 1 | -16 | -7
CNC[C@H]1Oc2ccc(NC(=O)Nc3ccccc3)cc2C(=O)N([C@@H](C)CO)C[C@H]1C | 5 | 0 | -3 | . | -4
SMILES | Ecoli rRNA inh | ERAP1 HTS inh | CFTR F508del cor | PvdQ acylase | ARNT-TACC3 inh
COc1cccc(C2C=C(c3cccs3)Nc3ncnn32)c1OC (stereo not given) | . | . | . | 11 | 28*
CC(C)c1[nH]nc2c1C(c1ccc(OC(=O)c3ccco3)cc1)C(C#N)=C(N)O2 (stereo not given) | -27* | 1 | -3 | -13 | 3
O=C(NN=Cc1ccccc1O)C1CC1 | 7 | 0 | 2 | -9 | 39*
O=C(CCCN1C(=O)/C(=C/c2ccccc2Cl)SC1=S)N1CCCC1 | -40* | 3 | 0 | -13 | 21
COc1ccc(S(=O)(=O)N(C)C[C@H]2Oc3ccc(NC(=O)Cc4cn(C)c5ccccc45)cc3C(=O)N([C@H](C)CO)C[C@H]2C)cc1 | -1 | -1 | -1 | . | 10
COc1ccc(C(=O)N/C(=C\c2cn(C)c3ccccc23)C(=O)N2CCN(C)CC2)cc1 | 1 | 2 | -1 | -11 | 9
COc1ccc(C=Nc2cccnc2N)cc1 | . | . | . | -10 | 28*
Cc1[nH]n(-c2ccccc2)c(=O)c1C(c1cccc([N+](=O)[O-])c1)c1c(C)[nH]n(-c2ccccc2)c1=O | -46* | -3 | 0 | 12 | .
COc1ccc(Cl)cc1NC(=O)CNc1ccccc1CN(C)C1CCCCC1 | -34* | -3 | 2 | -3 | 5
COc1ccc(C2=Nn3c(nnc3-c3ccccc3OC)SC2)cc1OC1CCOC1 (stereo not given) | -14 | . | 9.7* | 10 | 47*
CC1CN(c2ncc(/C=N/NC(=O)c3ccccc3O)s2)CC(C)O1 (stereo not given) | -31* | 3 | 0 | -5 | 24
C#CCOCCOCCOCCNc1nc(N2CCN(C(=O)CCCCCCCCCCNC(=O)[C@H]([C@@H](C)CC)n3cc(CCCCN=C(N)N)nn3)CC2)nc(N2CCN(C(=O)CCCCCCCCCCNC(=O)[C@@H]([C@H](C)O)n3cc(C)nn3)CC2)n1 | -40* | -18 | . | 6 | .
CC(=O)Nc1ccc(NC(=O)C(C)c2cccc(C(=O)c3ccccc3)c2)cc1 (stereo not given) | . | . | . | -2 | 5
Cc1ccc(S(=O)(=O)Nc2cccc3ncccc23)cc1 | -14 | -1 | -1 | -12 | -8
CCOc1ccc(C(=O)CCNC(Cc2cnc[nH]2)C(=O)O)cc1 (stereo not given) | 8 | 5 | -1 | -9 | 61*
CC(C)(C)c1cc(C(c2cccnc2)N2CCN(CCO)CC2)cc(C(C)(C)C)c1O (stereo not given) | -30* | 15 | -4 | 6 | 6
C=CCc1cccc(/C=N/NC(=O)C(C)Nc2ccc(C)cc2)c1O (stereo not given) | -32* | 1 | . | 4 | .
COc1c2ccoc2nc2c(OC)cccc12 | -22* | -1 | 4 | -2 | 4
C[C@@H]1CN([C@H](C)CO)C(=O)c2cccc(NC(=O)Nc3ccc(C(F)(F)F)cc3)c2O[C@H]1CN(C)Cc1ccc(-c2ccccc2)cc1 | 5 | -1 | 1 | . | 1
C[C@H]1CN([C@@H](C)CO)C(=O)c2cccc(NS(=O)(=O)c3cn(C)cn3)c2O[C@@H]1CN(C)S(=O)(=O)c1cn(C)cn1 | -1 | 0 | 0 | . | -6
CC1CCc2nc3ccccc3c(C(=O)OCC(=O)NC3CCS(=O)(=O)C3)c2C1 (stereo not given) | -29* | 5 | -2 | -8 | 7
COc1ccccc1C1CC(=O)Nc2cc3c(cc21)OCCO3 (stereo not given) | 11 | -2 | 11* | -5 | 4
COCC(=O)N1[C@H](CN(C)C(=O)c2cccnc2)[C@@H](c2ccccc2)[C@@H]1CO | -1 | . | -5 | . | -1
CC(C)[C@H](NC(=O)c1ccccc1Cl)C(=O)Nc1nc(-c2ccccn2)cs1 | -29* | -2 | 3 | 2 | 58*
COc1cc2sc3cc(NCCCN4CCOCC4)ccc3c(=O)c2cc1OC | -11 | . | 5 | -3 | 28*

Bioassay records as filed in PubChem BioAssay.
